Here are results for 26 compounds from PubChem BioAssay (NCI).

Each structure is given as a SMILES string. Values joined by “and” are separate entries in the source; they are usually repeats but may differ in a detail not shown here. Identical values can stand only once. Compounds without any hit were thinned out: in the full panel of roughly 83,000, 20% have a hit.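 Treatment: one concentration, 48 hours, 96-well format. Scoring: percent growth, with anything below 10 considered active.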 Active and inactive are the calls of the source.

This test concerns MDA-MB-468 breast. Put plainly: NCI-60 one-dose screen, 48 h (100 = growth as untreated, 0 = no growth, -100 = all killed). Conditions: 10 µM unless noted.
For the compound `C#Cc1cccc(Nc2ncnc3cc(NC(=O)CCl)ccc23)c1`, the growth was -60.8% (active).

Take `CN1CCC(CNc2ccc3ncc(-c4cccc(OC(F)(F)F)c4)n3n2)CC1`: the growth was -84.8% (active).

For the compound `O=S(=O)(Nc1ccccc1)c1ccc(C2CC3(Cl)C(Cl)=C(Cl)C2(Cl)C3(Cl)Cl)cc1` (stereo unspecified), the growth was 62.2% (inactive).

With `CC(=O)c1ccc2c(c1)N(CCCN1CCN(CCO)CC1)c1ccccc1S2`, the growth is 92.3% (inactive) and -79% (active).

Consider `CCc1ccc(/C(C#N)=C/C=C/c2ccccc2)cc1`, for which the growth was -13.9% (active).

Turning to `O=C1Nc2cc(-c3ccc(NS(=O)(=O)c4ccccc4)cc3)ccc2/C1=C/c1ccc[nH]1`, the growth is -7.8% (active).

`O=C(O)c1cccc(-n2ncc(Cl)c(Cl)c2=O)c1`: the growth was 74.5% (inactive).

In the case of `FC(F)(F)c1cc(CNc2ncc(Br)c(Cl)n2)cc(C(F)(F)F)c1`, the growth is 93.2% (inactive).

`N#Cc1c(N)nc(-c2cc(F)cc(C(F)(F)F)c2)nc1-c1ccccc1F`: the growth is 62.8% (inactive).

On to `CCc1ccc(Nc2ncnc3c2cnn3-c2cccc(Br)c2)cc1`, for which the growth was 91% (inactive).

As to `COc1ccc(-n2c(=O)sc3c(Cl)nc(C)nc32)c(OC)c1`, the growth is 57.8% (inactive).

As for `COc1ccc2cc(-c3nn(-c4ccc(C(=O)O)cc4)cc3CO)ccc2c1`, the growth was 109% (inactive).

With `O=C(C1=Cc2cc3ccccc3n2Cc2cnnn21)c1ccc(O)cc1`, the growth was 62.2% (inactive).

As for `CC[C@H](C)[C@H]1NC(=O)[C@@H](N[C@](C)(O)[C@@H](N)CC(C)C)[C@@H](C)OC(=O)[C@H](Cc2ccc(OC)cc2)N(C)C(=O)[C@@H]2CCCN2C(=O)[C@H](CC(C)C)NC(=O)[C@@H](C)C(=O)[C@H](C(C)C)OC(=O)C[C@@H]1O`, the growth is -31.2% (active).

Regarding `Nc1c(C(=O)c2ccc(Br)cc2)oc2nc(-c3cnccn3)cc(-c3cccs3)c12`, the growth was 99.4% (inactive).

For `COc1ccc(OC)c(/C=C2\CCc3ccccc3C2=O)c1`, the growth was -5.15% (active).

Consider `CCn1c2ccc(O)cc2c2c(C)c3c[n+](C(C)C)ccc3c(C)c21`, for which the growth is -19.7% (active).

In the case of `C=C1C(=O)O[C@H]2[C@H]1CC/C(COC(=O)/C=C\C(=O)NCc1ccc(Cn3c(=O)sn(-c4ccccc4)c3=O)cc1)=C\CC[C@@]1(C)O[C@@H]21`, the growth was 30.5% (inactive).

As for `[O-][n+]1c2ccccc2[n+]([O-])c2c3ccccc3[nH]c21`, the growth is -36.6% (active).

With `CNC1=C([N+](=O)[O-])C(c2ccccc2O)C(C#N)=C(c2cccs2)O1` (stereo unspecified), the growth was 74.5% (inactive).

For the compound `CC(C)(C)n1cc(-c2ccnc(NCCCNS(=O)(=O)c3ccc(F)cc3)c2)c(-c2cccc(F)c2)n1`, the growth was 53.2% (inactive).

With `CN(C)c1nc(-c2ccco2)n2nc(-c3ccc(Cl)cc3)cc2n1`, the growth was 78.3% (inactive).

As to `CCCCCCCCCC(=O)Oc1ccc(/C(=C(/C)c2ccccc2)c2ccc(OCCN3CCCC3)cc2)cc1`, the growth was -29.4% (active).

Turning to `O=c1c2cc(F)ccc2sc2c(NCCCN3CCCC3)nc3ccccc3c12`, the growth was -13.7% (active).

For the compound `CCOC(=O)C1=C(C)NC(=O)NC1c1c(Cl)n(CCCl)c2ccccc12` (stereo unspecified), the growth was 97.2% (inactive).

On to `O=C(CSc1nnc(-c2ccc(Cl)cc2)n1-c1ccccc1)Nc1ccc(F)cc1`, for which the growth was 91.8% (inactive).
